Measured values as given in PubChem BioAssay (Tox21).
Inconclusive results are not listed. Active and inactive are the calls of the source. Unless noted, calls come from the whole dose curve; as a rule, active = well fitted curve in the direction sought with a large enough effect in the repeat runs; inconclusive = weak or mixed curves; inactive = no such curve, though single readings can be large; an effect the other way counts as inactive or inconclusive.

How the values were obtained:
[1] = qHTS assay to identify small molecule antagonists of the estrogen related receptor signaling pathway with the pleiotropic PPARgamma coactivator (PGC) from Tox21 10K library - cell viability counter screen (AID 1224840; active = well fitted cell-killing curve with a large enough effect in the repeat runs, not every such curve was filed as active; note: nearly all actives have a fitted effect of over 40% in size); details: PGC/ERR reporter cells viability, CellTiter-Fluor, 17.5 h; series mostly up to 92.4 µM
Procedure, shortened: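 Step one, plate 2,000 PGC/ERR cells per well; step two, incubate 6 h at 37 C/5% CO2; step three, pin-transfer compounds; step four, incubate 17.5 h; step five, add CellTiter-Fluor and read fluorescence after 30 min.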

[2] = qHTS assay to identify small molecule agonists of the hypoxia (HIF-1) signaling pathway - cell viability counter screen (AID 1224844; calls by dose curve; note: nearly all actives have a fitted effect of over 50% in size); details: HRE-bla ME-180 viability, CellTiter-Glo luminescence, 17 h; series mostly up to 76.8 µM
Procedure, shortened: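 Tox21 10K compounds were added to HRE-bla ME-180 cells (0.5% dialyzed FBS) and incubated 17 hrs at 37C; ATP-based CellTiter-Glo luminescence then reported cell viability in the same wells.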

[3] = qHTS assay to identify small molecule agonists of the hypoxia (HIF-1) signaling pathway (AID 1224846; active = well fitted activation curve with a large enough effect in the signal ratio in the repeat runs, not every such curve was filed as active; the % refers to the signal ratio); details: HRE-bla ME-180 cells, beta-lactamase ratio, 17 h; series mostly up to 76.8 µM
Procedure, shortened: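 Steps: seed ME-180 HRE-bla cells (2,000/well, 0.5% dialyzed FBS); incubate 5 hrs at 37C; pin-transfer compounds or DMSO; incubate 17 hrs; add LiveBLAzer B/G substrate CCF4-AM; measure reporter activation by FRET.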

[4] = qHTS assay to identify small molecule agonists of H2AX - cell viability counter screen (AID 1224847; calls by dose curve; note: top concentration of the series differs between compounds; nearly all actives have a fitted effect of over 30% in size); details: CHO-K1 viability, CellTiter-Glo luminescence, 3 h; series mostly up to 154 µM
Procedure, shortened: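 Counter-screen for viability: CellTiter-Glo ATP luminescence read after 3 h compound treatment (15-point titration, 0.76% DMSO final) of CHO-K1 cells at 37C, with 30 min room-temperature reagent incubation.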

[5] = qHTS RealTime-Glo MT Cell Viability Assay in HepG2 cells - 24 hour (AID 1224867); details: RealTime-Glo luminescence; series mostly up to 76.8 µM; note: nearly all actives have a fitted effect of over 50% in size
Procedure, shortened: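 HepG2 cells (600/well) were dispensed with RealTime-Glo reagents, incubated 5 h at 37 °C, then treated with compounds in DMSO for up to 40 h. Nonlytic NanoLuc luminescence reflecting viable cells was read at each stated time point.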

[6] = qHTS RealTime-Glo MT Cell Viability Assay in HEK293 cells - 32 hour (AID 1224868); details: RealTime-Glo luminescence; series mostly up to 76.8 µM; note: top concentration of the series differs between compounds; nearly all actives have a fitted effect of over 50% in size
Procedure, shortened: (§1)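 HEK293 cells seeded with NanoLuc/prosubstrate reagent, rested 5 h at 37 C, then dosed and kept at 37 C up to 40 h. Nonlytic real-time luminescence from viable cells read at 0, 8, 16, 24, 32 and 40 h.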

[7] = A CellTox Green Cytotoxicity Assay to monitor cytotoxicity in HEK293 cells - 0 hour (AID 1224869); details: CellTox Green fluorescence; series mostly up to 76.8 µM; note: nearly all actives have a fitted effect of over 50% in size
Procedure, shortened: (§2)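 Cytotoxicity was tracked continuously in HEK293 cells by a DNA-binding dye excluded from viable cells. Compounds were transferred in DMSO 5 h after seeding; fluorescence was recorded at intervals up to 40 h.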

[8] = qHTS RealTime-Glo MT Cell Viability Assay in HepG2 cells - 40 hour (AID 1224870); details: RealTime-Glo luminescence; series mostly up to 76.8 µM; note: nearly all actives have a fitted effect of over 50% in size
Procedure, shortened: (§3)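 HepG2 cells (600/well) mixed with RealTime-Glo MT reagent, settled 5 h at 37 C/5% CO2 before compound addition. Nonlytic NanoLuc luminescence from viable-cell prosubstrate reduction read repeatedly during 40 h treatment at 37 C.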

[9] = qHTS RealTime-Glo MT Cell Viability Assay in HepG2 cells - 8 hour (AID 1224873); details: RealTime-Glo luminescence; series mostly up to 76.8 µM; note: nearly all actives have a fitted effect of over 55% in size
Procedure, shortened: as §3

[10] = qHTS RealTime-Glo MT Cell Viability Assay in HEK293 cells - 40 hour (AID 1224874); details: RealTime-Glo luminescence; max response: active compounds read low; note: nearly all actives have a fitted effect of over 50% in size
Procedure, shortened: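 Nonlytic bioluminescent viability monitoring. HEK293 at 600 cells/well with reagent; 5 h settle; compound transfer by pintool; plates held at 37 C and read at set time points.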

[11] = A CellTox Green Cytotoxicity Assay to monitor cytotoxicity in HEK293 cells - 24 hour (AID 1224875); details: CellTox Green fluorescence; series mostly up to 76.8 µM; note: nearly all actives have a fitted effect of over 45% in size
Procedure, shortened: as §2

[12] = A CellTox Green Cytotoxicity Assay to monitor cytotoxicity in HepG2 cells - 16 hour (AID 1224876); details: CellTox Green fluorescence; series mostly up to 76.8 µM; note: nearly all actives have a fitted effect of over 45% in size
Procedure, shortened: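 Real-time, homogeneous cytotoxicity readout: dead-cell DNA staining by CellTox Green in HepG2 monolayers, fluorescence measured at timed intervals up to 40 h of continuous compound exposure.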

[13] = A CellTox Green Cytotoxicity Assay to monitor cytotoxicity in HEK293 cells - 40 hour (AID 1224871); details: CellTox Green fluorescence; series mostly up to 76.8 µM; note: nearly all actives have a fitted effect of over 45% in size
Procedure, shortened: as §2

[14] = qHTS assay to identify small molecule agonists of H2AX (AID 1224845; active = well fitted activation curve with a large enough effect in the signal ratio in the repeat runs, not every such curve was filed as active; the % refers to the signal ratio); details: CHO-K1 phospho-H2AX Ser139 HTRF, 3 h; series mostly up to 154 µM
Procedure, shortened: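 Wild-type CHO-K1 cells, plated overnight, exposed 3hr at 37C to 15 concentrations (0.76% DMSO final). Lysed, then HTRF anti-pH2AX (S139) cryptate and anti-H2AX-d2 antibodies, 24 hr room temperature; 665/620 nm emission read.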

[15] = qHTS RealTime-Glo MT Cell Viability Assay in HEK293 cells - 16 hour (AID 1224872); details: RealTime-Glo luminescence; series mostly up to 76.8 µM
Procedure, shortened: as §1

[16] = target: Thyrotropin receptor (Homo sapiens) (UniProt P16473); test: qHTS assay to identify small molecule agonists of the thyroid stimulating hormone receptor (TSHR) signaling pathway (AID 1224843; calls by dose curve; note: nearly all actives have a fitted effect of over 45% in size); details: TSHR-HEK293 cells, cAMP HTRF, agonist mode, 30 min; series mostly up to 92.4 µM
Chain of Thyrotropin receptor (Homo sapiens) (P16473 whole entry, looked up): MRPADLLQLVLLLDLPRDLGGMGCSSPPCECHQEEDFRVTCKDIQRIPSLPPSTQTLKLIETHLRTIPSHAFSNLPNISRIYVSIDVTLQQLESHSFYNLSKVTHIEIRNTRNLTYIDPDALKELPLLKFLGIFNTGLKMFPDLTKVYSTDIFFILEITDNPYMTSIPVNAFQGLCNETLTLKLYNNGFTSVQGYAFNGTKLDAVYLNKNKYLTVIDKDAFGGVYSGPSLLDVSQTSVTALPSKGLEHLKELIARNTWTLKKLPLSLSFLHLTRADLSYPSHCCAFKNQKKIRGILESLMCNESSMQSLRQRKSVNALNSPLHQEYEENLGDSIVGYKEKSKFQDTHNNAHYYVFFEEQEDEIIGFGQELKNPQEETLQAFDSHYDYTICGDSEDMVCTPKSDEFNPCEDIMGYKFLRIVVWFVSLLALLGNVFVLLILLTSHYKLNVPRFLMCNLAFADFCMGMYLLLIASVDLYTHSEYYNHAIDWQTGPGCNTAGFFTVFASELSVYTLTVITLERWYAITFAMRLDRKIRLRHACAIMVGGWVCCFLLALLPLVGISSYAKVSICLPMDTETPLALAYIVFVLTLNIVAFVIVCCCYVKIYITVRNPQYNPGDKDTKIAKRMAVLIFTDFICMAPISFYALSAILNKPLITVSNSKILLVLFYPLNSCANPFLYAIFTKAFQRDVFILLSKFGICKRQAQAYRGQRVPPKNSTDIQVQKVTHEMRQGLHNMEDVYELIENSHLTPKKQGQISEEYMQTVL
Procedure, shortened: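 TSHR-HEK293 cells in agonist mode, 30 min room-temperature step, then cAMP measured by competitive HTRF (cAMP-d2 with anti-cAMP cryptate) after 1 h at room temperature. Tested at 15 concentrations in triplicate.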
% is set by controls: 0 for no effect and ±100 for the full control effect.

[Cl][Eu]([Cl])[Cl]
inactive: Potency [1] | Potency [2] | Potency [3] | Potency [4] | Potency [5] | Potency [6] | Potency [7] | Potency [8] | Potency [9] | max response [10] -1.1% | Potency [11] | Potency [12]

CC(=O)CC(N)=O
inactive: Potency [1] | Potency [2] | Potency [3] | Potency [4] | Potency [5] | Potency [6] | Potency [7] | Potency [8] | Potency [13] | Potency [9] | max response [10] 14.8% | Potency [11] | Potency [12]

C/C(=N\[Si](C)(C)C)O[Si](C)(C)C
inactive: Potency [1] | Potency [2] | Potency [14] | Potency [3] | Potency [4] | Potency [5] | Potency [6] | Potency [7] | Potency [8] | Potency [15] | max response [10] -1.35% | Potency [11] | Potency [12]

CCCCNc1ccc(NCCCC)c2c1C(=O)c1ccccc1C2=O
inactive: viability change, negative = cytotoxic [1] -1.23% [at 19 µM] | activation [16] -9.62% [at 19 µM] | activity change, negative = cytotoxicity [2] -26.2% [at 15.8 µM] | activation [3] 0.413% [at 15.8 µM] | activity change, negative = cytotoxicity [4] -12.2% [at 31.6 µM] | activity change, negative = cytotoxicity [5] -2.93% [at 15.8 µM] | activity change, negative = cytotoxic [6] 1.33% [at 15.8 µM] | cytotoxicity [7] 1.41% [at 15.8 µM] | activity change, negative = cytotoxic [8] -5.13% [at 15.8 µM] | cytotoxicity increase [13] -1.5% [at 15.8 µM] | activity change, negative = cytotoxicity [15] 9.94% [at 15.8 µM] | viability change, negative = cytotoxic [9] 0.0909% [at 15.8 µM] | max response [10] -1.48% | activity change [11] 0.143% [at 15.8 µM, active compounds read high] | cytotoxicity increase [12] -0.637% [at 15.8 µM]

CCOC(=O)[C@H](O)[C@@H](O)C(=O)OCC
inactive: Potency [1] | Potency [2] | Potency [14] | Potency [3] | Potency [4] | Potency [5] | Potency [6] | Potency [7] | Potency [8] | Potency [13] | Potency [15] | Potency [9] | max response [10] 5.68% | Potency [11] | Potency [12]

ClC(c1ccccc1)(c1ccccc1)c1ccccc1
inactive: Potency [1] | Potency [2] | Potency [14] | Potency [3] | Potency [4] | Potency [5] | Potency [6] | Potency [7] | Potency [8] | Potency [13] | Potency [15] | max response [10] -24.6% | Potency [11] | Potency [12]

CCSCC
inactive: Potency [1] | Potency [2] | Potency [3] | Potency [4] | Potency [5] | Potency [6] | Potency [7] | Potency [8] | Potency [13] | Potency [15] | max response [10] 8.26% | Potency [11] | Potency [12]

C=CC(C)(C)O
inactive: Potency [1] | Potency [2] | Potency [14] | Potency [3] | Potency [4] | Potency [5] | Potency [6] | Potency [7] | Potency [8] | Potency [13] | Potency [15] | Potency [9] | max response [10] 6.97% | Potency [11] | Potency [12]
